Test results: PubChem BioAssay
Records with an inconclusive call do not appear. The source made the active and inactive calls. Unless noted, no cut-off is given here; in the data, nearly all actives have AC50 up to about 30 µM.

Assays:
[1] = viability loss in pontine glioma line – cell-based, JHH-DIPG-1, MIPE4.0, CellTiter-Glo, qHTS, dose response (AID 1347062; cut-off not given, nearly all actives have AC50 up to about 27 µM;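 for AC50: cells exposed to compound for two days before readout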); conditions: JHH-DIPG-1 viability, CellTiter-Glo ATP luminescence
[2] = viability loss in pontine glioma line – cell-based, SU-DIPG-IV, MIPE4.0, CellTiter-Glo, qHTS, dose response (AID 1347063); conditions: CellTiter-Glo ATP luminescence;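 note: compound exposure lasted 48 hours before the viability readout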
[3] = viability loss with induced miR-34 in A549 – imaging, A549 dox-inducible miR-34, nuclei and caspase counts, primary screen (AID 1347080;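 active = compounds whose cell count with miR-34 switched on is under 0.7 times the count with it off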); conditions: A549 miR-34 inducible, Hoechst nuclei count, 48 h
[4] = MELAS cybrid and Rieske KO viability enhancers – cell-based, MELAS cybrids, Rieske KO mouse fibroblasts, CellTiter-Glo, primary screen (AID 1508586;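 active = mean z-score across replicates of 1.96 or higher in either the MELAS or the Rieske mutant cell line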;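 note: z relative to plate mean and SD of compound and empty wells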); conditions: low glucose
[5] = galactose survival enhancers in mitochondrial complex I cybrids – cell-based, galactose medium, ATP luminescence, primary screen (AID 1645843;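 active = z-score of at least 1.8 in each of two replicates, scored against plate mean and spread of sample wells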;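 note: positive z means more ATP and so rescue of galactose-driven cybrid death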); conditions: complex I mutant cybrid cells, 72 h, stronger effect = higher value
[6] = viability loss in pontine glioma line – cell-based, SU-DIPG-XIII, MIPE4.0, CellTiter-Glo, qHTS, dose response (AID 1347061; cut-off not given, nearly all actives have AC50 up to about 37 µM;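 note: cells exposed to compound for 48 hours before readout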); conditions: CellTiter-Glo ATP luminescence
[7] = growth inhibition of DIPG cells – cell-based, MIPE4.0 library, CellTiter-Glo luminescence, qHTS (AID 1347066); conditions: SU-DIPG-VI viability, CellTiter-Glo ATP luminescence;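 note: cells exposed to compound for 48 hours before readout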
[8] = viability loss in pontine glioma line – cell-based, SU-DIPG-XIII, MIPE5.0, CellTiter-Glo, qHTS, dose response (AID 1347064; cut-off not given, nearly all actives have AC50 up to about 23 µM); conditions: CellTiter-Glo ATP luminescence
[9] = JHH-DIPG-1 glioma cell viability, MIPE5.0 library, CellTiter-Glo luminescence, qHTS (AID 1347067; cut-off not given, nearly all actives have AC50 up to about 26 µM;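 note: cells exposed to compound for 48 hours before readout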); conditions: JHH-DIPG-1 glioma viability, CellTiter-Glo ATP luminescence
[10] = growth inhibition of DIPG cells – cell-based, MIPE5.0 library, qHTS (AID 1347068; cut-off not given, nearly all actives have IC50 up to about 30 µM;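 for IC50: cells exposed to compound for 48 hours before viability readout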); conditions: SU-DIPG-XXV viability
[11] = growth inhibition, single agent or in combination, cell-based, chromothripsis tumors, cisplatin or BGB combos (AID 1671449; in the data active = inhibition above about 80%;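 note: cells exposed for 96 hours; 0% = vehicle DMSO and 100% = killing by high DMSO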); conditions: LFS_MB_P medulloblastoma cells
[12] = growth inhibition, single agent and combos, cell-based, chromothripsis tumors, cisplatin or BGB combos (AID 1671450; in the data active = inhibition above about 80%;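 note: cells exposed to compound for four days; 0% = vehicle DMSO and 100% = cell killing by high DMSO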); conditions: HDN33 neuroblastoma cells, stronger effect = higher value
[13] = growth inhibition, single agents and combos, ICB984, cell-based, cisplatin or BGB combos, synergistic combos for chromothripsis tumors (AID 1671451; call rule not given here;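 note: cells exposed for 96 hours before readout; 0% = vehicle DMSO and 100% = killing by high DMSO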); conditions: ICB984 medulloblastoma cells, drug combinations, stronger effect = higher value
[14] = growth inhibition, single agents and combos, LFS_MB_1R, cell-based, cisplatin or BGB combos, synergistic combos for chromothripsis tumors (AID 1671452; in the data active = inhibition above about 80%;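 note: cells exposed for 96 hours before readout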); conditions: LFS_MB_1R medulloblastoma cells, stronger effect = higher value
[15] = growth inhibition, single agents and combos, HTB85, cell-based, BGB or cisplatin IC20 combos, synergistic combos for chromothripsis tumors (AID 1671453; in the data active = inhibition above about 80%;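 note: cells exposed for 96 hours before readout; 0% = vehicle DMSO and 100% = high DMSO killing control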); conditions: HTB85 osteosarcoma cells, drug combinations, stronger effect = higher value
[16] = growth inhibition, single agents and combos, CRL2098, cell-based, BGB or cisplatin IC20 combos, synergistic combos for chromothripsis tumors (AID 1671454; in the data active = inhibition above about 80%;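 note: cells exposed for 96 h before readout; 0% = vehicle DMSO and 100% = killing by high DMSO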); conditions: CRL2098 osteosarcoma cells, drug combinations, stronger effect = higher value
[17] = growth inhibition, single agents and combos, HD-MB03, cell-based, BGB or cisplatin IC20 combos, synergistic combos for chromothripsis tumors (AID 1671455; in the data active = inhibition above about 83%;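 note: 0% = vehicle DMSO and 100% = high DMSO as cytotoxic control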); conditions: HD-MB03 medulloblastoma cells, stronger effect = higher value
[18] = growth inhibition, single agents and combos, UWB1.289, cell-based, BGB or cisplatin combos, synergistic combos for chromothripsis tumors (AID 1671456; in the data active = inhibition above about 80%;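 note: cells exposed to compound for four days; 0% = vehicle DMSO and 100% = killing by high DMSO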); conditions: UWB1.289 ovarian carcinoma cells, stronger effect = higher value
[19] = growth inhibition, single agents and combos, LFS_MB_2R, cell-based, cisplatin combos, synergistic combos for chromothripsis tumors (AID 1671457; in the data active = inhibition above about 80%;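 note: cells exposed to compound for four days before readout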); conditions: LFS_MB_2R medulloblastoma cells, stronger effect = higher value
[20] = growth inhibition, MDA-MB-436, cell-based, BGB or cisplatin combos, synergistic combos for chromothripsis tumors (AID 1671458; call rule not given here;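 note: cells exposed for 96 hours; 0% = vehicle DMSO and 100% = killing by high DMSO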); conditions: MDA-MB-436 breast carcinoma growth inhibition, drug combinations, stronger effect = higher value
[21] = UWB1.289_BRCA1 ovarian cancer growth, cell-based, BGB or cisplatin combinations (AID 1671459; in the data active = inhibition above about 80%); conditions: UWB1.289 BRCA1 ovarian carcinoma, drug combinations, stronger effect = higher value
[22] = drug combination toxicity in non-malignant astrocytes – cell-based, BGB or cisplatin IC20 combos, cytotoxicity control for chromothriptic childhood tumor combination screen (AID 1671460; in the data active = inhibition above about 80%;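 note: cells exposed to compounds for 96 hours before viability readout; 0% = vehicle and 100% = killing control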); conditions: Human astrocytes, viability inhibition, drug combinations, at 0.5 µM, stronger effect = higher value
[23] = BT084 cell growth, single and combined drugs, ICGC_MB145, cisplatin and BGB IC40 combos (AID 1671461; in the data active = inhibition above about 80%;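 note: cells exposed to drugs for 96 hours; 0% = vehicle DMSO and 100% = high DMSO full killing control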); conditions: BT084 medulloblastoma cells, drug combinations, stronger effect = higher value
[24] = RCMB18 cell growth, single agent and combined, cisplatin and BGB IC40 combos (AID 1671462; in the data active = inhibition above about 80%;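 note: cells exposed to compound for four days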); conditions: RCMB18 medulloblastoma cells, stronger effect = higher value
[25] = CRL1545 cell growth, single agent and combined, cisplatin and BGB IC20 combos (AID 1671464; in the data active = inhibition above about 80%;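 note: cells exposed to compound for 96 hours before readout; 0% = vehicle DMSO and 100% = high DMSO killing control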); conditions: CRL1545 osteosarcoma cells, stronger effect = higher value
[26] = chitosan synthesis blockers in C. neoformans – flow cytometry, Cibacron Brilliant Red staining (AID 1347148; call rule not given here;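 note: compound exposure lasted three days at 37 degrees C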); conditions: Cryptococcus neoformans chitosan, stronger effect = lower value; at 10 µM unless noted
[27] = viability loss in pontine glioma line – cell-based, SU-DIPG-XXV, MIPE5.0, CellTiter-Glo, qHTS, dose response (AID 1347065; cut-off not given, nearly all actives have AC50 up to about 26 µM;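 note: cells exposed to compound for 48 hours before ATP readout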); conditions: CellTiter-Glo ATP luminescence
[28] = measured here: relative caspase fold change +Dox/-Dox
[29] = measured here: total cells with miR-34 induction, stronger effect = lower value
[30] = measured here: total cells without miR-34 induction
[31] = MELAS cybrid survival, CellTiter-Glo 48 h, stronger effect = higher value
[32] = Rieske KO mouse fibroblast survival, CellTiter-Glo 72 h
[33] = measured here: combination with BGB IC40, at 0.05 µM
[34] = measured here: with BGB IC20 combination, at 0.5 µM
[35] = measured here: with cisplatin IC20 combination, at 0.5 µM
[36] = measured here: combination with cisplatin, at 0.5 µM
[37] = measured here: combination with cisplatin, at 5 µM

C[C@](O)(CS(=O)(=O)c1ccc(F)cc1)C(=O)Nc1ccc(C#N)c(C(F)(F)F)c1
AC50 [1]: 2.35 µM (active) | AC50 [2]: 1.66 µM (active) | fold change ([3]; stronger effect = lower value): 0.814 (inactive) | fold change [3, 28]: 0.512 | cell count [3, 29]: 7480 | cell count [3, 30]: 9190 | z-score [4, 31]: 0.389 (inactive) | z-score [4, 32]: -0.102 | z-score [5]: -0.71 (inactive)

O=[N+]([O-])c1ncc[nH]1
outcome [6]: inactive | outcome [1]: inactive | outcome [2]: inactive | outcome [7]: inactive | fold change ([3]; stronger effect = lower value): 0.87 (inactive) | fold change [3, 28]: 0.789 | cell count [3, 29]: 7870 | cell count [3, 30]: 9040 | z-score [4, 31]: -0.216 (inactive) | z-score [4, 32]: 0.743

COC1(CS(=O)c2ccccc2)CCN(CCc2c[nH]c3ccc(F)cc23)CC1 (stereo not given)
outcome [6]: inactive | outcome [1]: inactive | outcome [2]: inactive | outcome [8]: inactive | outcome [7]: inactive | outcome [9]: inactive | outcome [10]: inactive

O=C1CCC[C@@H]2[C@H]3CCCN4CCC[C@@H](CN12)[C@@H]34
outcome [6]: inactive | outcome [1]: inactive | outcome [2]: inactive | outcome [7]: inactive | inhibition ([11]; at 0.5 µM, stronger effect = higher value): -20.9% (inactive) | inhibition ([11]; measured here: combination with BGB IC20, at 0.005 µM): -26.5% | inhibition ([11]; measured here: combination with BGB IC40, at 0.005 µM): -23% | inhibition [11, 33]: -17% | inhibition ([11]; measured here: combination with cisplatin, at 0.5 µM, stronger effect = higher value): -27.3% | inhibition ([11]; measured here: combination with cisplatin, at 5 µM, stronger effect = higher value): 64.5% | inhibition ([12]; BGB combo, at 5 µM): 59.7% | inhibition ([12]; at 0.5 µM): 6.84% (inactive) | inhibition ([12]; cisplatin combo, at 5 µM): 52.4% | inhibition [12, 34]: -9.69% | inhibition [12, 35]: 11.1% | inhibition ([12]; single agent, at 5 µM): 48.2% | inhibition ([13]; BGB IC20 combo, at 0.005 µM): 5.19% | inhibition ([13]; BGB IC40 combo, at 0.005 µM): 0.771% | inhibition ([13]; BGB IC40 combo, at 0.05 µM): 63.2% | inhibition ([13]; at 0.5 µM): -0.41% (inactive) | inhibition ([13]; cisplatin combo, at 0.05 µM): 61.6% | inhibition ([13]; cisplatin combo, at 0.5 µM): 2.95% | inhibition ([13]; cisplatin combo, at 5 µM): -10% | inhibition ([13]; measured here: 5 uM single agent, at 5 µM): 1.92% | inhibition ([14]; at 0.5 µM): 12.9% (inactive) | inhibition [14, 33]: -3.79% | inhibition [14, 36]: 12.5% | inhibition [14, 37]: 79.4% | inhibition ([15]; at 0.5 µM): 0.28% (inactive) | inhibition ([15]; measured here: with BGB IC20, at 0.5 µM): 0.562% | inhibition ([15]; measured here: with BGB IC20, at 5 µM): 39.5% | inhibition ([15]; measured here: with cisplatin IC20, at 0.5 µM): -4.39% | inhibition ([15]; measured here: with cisplatin IC20, at 5 µM): 33.8% | inhibition ([15]; single agent, at 5 µM): 15.4% | inhibition ([16]; at 0.5 µM): 11.9% (inactive) | inhibition ([16]; measured here: combination with BGB at IC20, at 0.5 µM): -8.11% | inhibition ([16]; measured here: combination with cisplatin at IC20, at 0.5 µM): 39.2% | inhibition ([17]; at 0.5 µM): 2.42% (inactive) | inhibition ([17]; measured here: combo with BGB at IC20, at 0.5 µM): 3.91% | inhibition ([17]; measured here: combo with cisplatin at IC20, at 0.5 µM): -1.67% | inhibition ([18]; at 0.5 µM): 2.22% (inactive) | inhibition ([18]; measured here: inhibition with BGB combination, at 0.05 µM): 4.13% | inhibition ([18]; measured here: inhibition with cisplatin combination, at 0.05 µM): 1.55% | inhibition ([19]; at 0.5 µM): 0.58% (inactive) | inhibition [19, 36]: 8.66% | inhibition [19, 37]: 60.9% | inhibition ([20]; at 0.5 µM): -3.03% (inactive) | inhibition ([20]; measured here: BGB combination, at 0.5 µM): -5.75% | inhibition ([20]; measured here: BGB combination, at 5 µM): 1.19% | inhibition ([20]; measured here: cisplatin combination, at 0.5 µM): -10.4% | inhibition ([20]; measured here: cisplatin combination, at 5 µM): 1.01% | inhibition ([21]; BGB combination, concentration series, at 5 µM): 24% | inhibition ([21]; at 0.5 µM): 2.45% (inactive) | inhibition ([21]; cisplatin combination, concentration series, at 5 µM): 16.1% | inhibition [22]: 2.72% (inactive) | inhibition ([22]; measured here: combo with BGB IC20): 3.13% | inhibition ([22]; measured here: combo with cisplatin IC20): 4.87% | inhibition ([23]; at 0.5 µM): 3.62% (inactive) | inhibition ([23]; cisplatin combination, at 0.5 µM): 3.61% | inhibition ([23]; cisplatin combination, at 5 µM): 62.6% | inhibition ([23]; measured here: BGB IC40 combination 0.05 uM, at 0.05 µM): -11% | inhibition ([23]; single agent, at 5 µM): 75.7% | inhibition ([24]; at 0.5 µM): -5.51% (inactive) | inhibition ([24]; cisplatin combo, at 5 µM): 33.7% | inhibition ([24]; measured here: BGB IC40 combination, at 0.05 µM): -15.6% | inhibition [24, 36]: -27.9% | inhibition ([24]; single agent, at 5 µM): 31.3% | inhibition ([25]; at 0.5 µM): 8.42% (inactive) | inhibition [25, 34]: -16.4% | inhibition [25, 35]: 19.6% | inhibition ([25]; single agent, at 0.05 µM): -32.9% | inhibition ([25]; single agent, at 5 µM): -58%

CC1=C(CC/C(C)=C/CCC2=CCC(C3=CC(=O)OC3O)OC2O)C(C)(C)CCC1 (stereo not given)
outcome [6]: inactive | outcome [1]: inactive | outcome [2]: inactive | outcome [7]: inactive | fold fluorescence [26]: 4.39 [at 120 µM] (inactive)

CC[C@@H]1[C@@H](C)O[C@@](O)([C@@H](C)[C@H](O)[C@H](C)[C@H]2OC(=O)/C=C/C=C/[C@H](C)[C@@H]([C@@H](C)[C@@H](O)[C@H](C)[C@@]3(O)C[C@@H](O[C@H]4C[C@H](O)[C@H](O)[C@H](C)O4)[C@H](CC)[C@@H](C)O3)OC(=O)/C=C/C=C/[C@@H]2C)C[C@H]1O[C@H]1C[C@H](O)[C@H](O)[C@H](C)O1
AC50 [1]: 0.59 µM (active) | AC50 [2]: 0.743 µM (active) | AC50 [7]: 0.469 µM (active)

CO/C1=C/C(C)=C\[C@@H](C)[C@@H](O)[C@@H](C)C/C(C)=C\C=C/[C@H](OC)[C@@H]([C@@H](C)[C@@H](O)[C@H](C)[C@@]2(O)C[C@@H](O)[C@H](C)[C@@H](C(C)C)O2)OC1=O
AC50 [1]: 11.8 µM (active) | AC50 [2]: 9.35 µM (active) | AC50 [27]: 0.393 µM (active) | AC50 [7]: 3.72 µM (active) | AC50 [9]: 9.86 µM (active) | IC50 [10]: 0.0494 µM (active)

C[C@H]([C@H](O)CCC(C)(C)O)[C@H]1CC[C@@]2(O)C3=CC(=O)[C@@H]4C[C@@H](O)[C@@H](O)C[C@]4(C)[C@H]3CC[C@]12C
outcome [6]: inactive | outcome [1]: inactive | outcome [2]: inactive | outcome [7]: inactive

O=C(N[C@@H](COc1ccc2[nH]c(=O)[nH]c2c1)c1ccccc1)c1cccn(Cc2ccc(F)c(F)c2)c1=O
outcome [6]: inactive | outcome [8]: inactive | AC50 [27]: 18.6 µM (active) | AC50 [9]: 16.6 µM (active) | outcome [10]: inactive

CC(C)(O)C(=O)Nc1ccc([N+](=O)[O-])c(C(F)(F)F)c1
AC50 [6]: 11.8 µM (active) | outcome [8]: inactive | outcome [7]: inactive | outcome [10]: inactive
